Assay results: PubChem BioAssay AID445 (National Center for Advancing Translational Sciences (NCATS), 2006)
In all, about 110,000 compounds went through this assay and about 40 (0.04%) were called active. About 22% were inconclusive and are not listed. Calls come from the whole dose curve; as a rule, active = well fitted curve in the direction sought with a large enough effect in the signal ratio (not every such curve was filed as active); inconclusive = small, poorly fitted or top-dose-only effect, or a change in a side signal; inactive = flat fitted curve, though single readings scatter; the % refers to the signal ratio. For the sample, actives were picked, then their nearest neighbours and some compounds at random.

Assay: IkB Signaling;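 note: 0% = basal untreated cells and 100% = reference inhibitor full response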
Conditions: ABC-DLBCL IkBa-CBG/CBR dual luciferase ratio, 4 h; series mostly up to 57.1 µM; IkBa stabilization activation: at the top concentration
Source text: NIH Molecular Libraries Screening Centers Network [MLSCN]
NIH Chemical Genomics Center [NCGC]
Nuclear factor kappa-B (NF-kappa-B) plays an important role in normal B cell development and survival. Diffuse large B cell lymphoma (DLBCL) is the most commonly observed type of non-Hodgkin's lymphoma. Gene expression analysis has identified an activated B cell-like subtype of DLBCL (ABC-DLBCL) which expresses known NF-kappa-B target genes. […] However, targets upstream of IKK have been largely unexplored and so nodes upstream of IKK in the NF-kappa-B pathway remain untested due to the lack of chemical probes.
A cell-sensor assay for I-kappa-B-alpha stabilization was developed with NIH investigator Dr. R. Eric Davis in Dr. Louis M. Staudt's laboratory. The assay uses green (CBG68) and red (CBR) emitting beetle luciferases [Chroma-Glo(TM) developed by Promega Corp.] where the green luciferase is fused to I-kappa-B-alpha and the red luciferase is present in its native state. Both luciferase genes are stably present in the OCI-Ly3 human ABC DLBCL cell line, but their expression is under the control of tetracycline-inducible promoters. Following the addition of doxycycline to induce expression of the luciferases, the green luminescence in control cultures rises only slowly because the CBG fusion partner I-kappa-B-alpha is targeted by IKK activity for rapid degradation. In contrast, green luminescence rises rapidly in the presence of proteasome inhibitors or IKK inhibitors. The rise in red luminescence of CBR is not affected by proteasome or IKK inhibitors, and serves as normalization for cell number and nonspecific effects. Compounds were screened as a concentration-titration series that ranged from 57 uM to 0.7 nM.
NCGC Assay Protocol Summary:
Cells were seeded in 1536-well plates at 5000 cells/3ul in IMDM medium containing 0.5% FBS, w/o phenol red, L-glutamine, 25 mM HEPES, 3 mg/ml sodium bicarbonate. After centrifugation for 1 min. at 1000 rpm, 23 nl of compounds or DMSO were delivered to each well using a pin tool. Then 1ul 80ng/ml doxycycline was dispensed into white solid 1536-well plates and the plates were incubated at 37C/5% C02 in a cell incubator for 4 hrs. Then 4 ul Chroma-Glo luminescent substrate mix (Promega) was added to each well. The plate was incubated at R.T. for 10-15 min. The plates were measured on a ViewLux plate reader for green luminescence (540/20 nm filter) and red luminescence (618/8 nm filter). The green and red luminescent signals were corrected for red and green luminescence filter overlap using previously determined filter calibration constants (determined using the procedure outlined in the Promega Technical Manual). The %Activity was determined from the ratio of corrected green/red luminescent values. Green luminescent and ratio %Activity was determined by normalizing to the difference in signal between basal cells (0% Activity) and cells incubated with 10 uM of the proteasome inhibitor MG-132 (100% Activity). Red luminescent %Activity was normalized to the difference between red luminesence in basal cells (0%Activity) and zero luminescence (-100% Activity).
Concentration-response curves were fitted to the signals arising from the green luminescence (I-kappa-B-alpha-luciferase fusion; IkB-luc) and the red luminescence (unfused luciferase; luc) as well as the calculated ratio. The concentration-effect curves were then classified based on curve quality (r2), response magnitude and degree of measured activity. Compounds were then categorized based on their concentration-response curves for all three datasets (Ikb-luc, luc and ratio).
Keywords: IKK, I-kappa-B, IkB, IkBa, cytotoxicity, luminescence, MLSMR, MLSCN, NIH Roadmap, qHTS, NCGC

IkBa stabilization activation, inactive:
COc1cc(NC(=O)C2=CC(c3ccco3)=NS(=O)(=O)N2C)cc(OC)c1OC 1.1%
CCOC(=O)c1c(C)[nH]c(C)c1S(=O)(=O)N(C)CC(=O)N1CCN(c2ccccc2)CC1 0.594%
CCOc1ccc(CCNC(=O)c2c(C)oc3ncn(C)c(=O)c23)cc1 -0.592%
CC(C)c1ccc(NC(=O)Cn2c3ncccc3c(=O)n2-c2ccccc2)cc1 -1.21%
COc1ccccc1-c1noc(-c2ccc(NCc3ccccc3)c([N+](=O)[O-])c2)n1 -0.999%
COc1ccc(-c2nc3sc(CCNC(=O)C(C)(C)C)c(C)n3n2)cc1 -2.83%
CCc1cccc(NC(=O)Cn2nc(CC)n3c(cc4cc(C)ccc43)c2=O)c1 6.39%
Cc1cc(C)n(-c2ccc(Cl)c(C(=O)O)n2)n1 1.24%
O=C(CS(=O)(=O)c1cccc2nsnc12)N1CCN(c2cccc(Cl)c2)CC1 0.629%
Cn1c(=O)c2c(ncn2CC(=O)Nc2cccc(C(F)(F)F)c2)n(C)c1=O 6.05%
CN(C)CCN(Cc1ccccc1)S(=O)(=O)c1csc(C(N)=O)c1 -0.756%
COc1ccc(NC(=O)C2CCCN(S(=O)(=O)c3cccc4nonc34)C2)cc1Cl (stereo unspecified) 1.73%
COc1ccc(-c2nn3c(-c4ccc(OC)cc4)nnc3c3ccccc23)cc1 -0.528%
Cc1ccc2nc(-c3ccc(C)c(NC(=O)Cc4ccccc4)c3)oc2c1 -2.33%
CCCNC(=O)c1ccc2c(c1)ncn2-c1ccc(C)cc1C -5.53%
COC(=O)C1=C(c2ccccc2)c2ccccc2S(=O)(=O)N1CC(=O)Nc1ccccc1C(F)(F)F -1.32%
COCC(C)NS(=O)(=O)c1ccc(N2CCCCS2(=O)=O)cc1 (stereo unspecified) -0.0651%
Cc1cccc(NC(=O)Cn2c(C(F)(F)F)nc3ccccc32)c1C 2.61%
CCN1CCN(CCCNC(=O)c2cnn(-c3ccc(C)cc3C)c2C2CCN(C(=O)OC(C)(C)C)CC2)CC1 1.54%
CCOc1ccc2nc(N3CCCC(C(=O)Nc4cc(C)ccc4C)C3)sc2c1 (stereo unspecified) -0.374%
Cc1cc(C)cc(NC(=O)c2cnc3sc(N4CCCC4)nn3c2=O)c1 -3.48%
Cc1ccccc1-c1nc(CS(=O)(=O)CC(=O)NC(C)c2ccccc2)c(C)o1 (stereo unspecified) -1.28%
O=C1CC(c2nnc(Cc3ccc(Cl)cc3)o2)CN1c1ccccc1 (stereo unspecified) 2.11%
CCN(CC)C(=O)CSc1nc2cc3c(cc2c(=O)n1CCCC(=O)NCc1ccc2c(c1)OCO2)OCO3 -2.8%
CCc1nn(CC(=O)Nc2cc(C)cc(C)c2)c(=O)c2cc3sccc3n12 -1.09%
CN1C(=O)c2[nH]nc(-c3ccc(F)cc3)c2C1c1ccccn1 (stereo unspecified) 2.45%
COC(=O)c1ccc(NC(=O)CCc2c(C)nn(-c3ccc(N4CCCC4)nn3)c2C)cc1 1.12%
COc1ccc(N2CCN(C(=O)c3ccc4c(Cl)c5c(nc4c3)CCCC5)CC2)cc1 0.102%
CCOC(=O)c1ccc(-c2ccc(/C=C(\C#N)C(=O)Nc3ccc(C)cc3)o2)cc1 -0.769%
CCCCC(=O)OC1=CN(Cc2ccccc2)S(=O)(=O)c2ccccc21 1.1%
CCc1ccccc1NC(=O)c1ccc2c(c1)CCN2S(C)(=O)=O 1.19%
COc1ccccc1Cc1nc2ccccc2nc1SCC(=O)N1CCCc2ccccc21 0.565%
COc1ccc(Cl)cc1NC(=O)CSc1nc2ccccc2c2nc(-c3ccccc3)nn12 0.00394%
O=C(NCc1ccc(F)cc1)c1ccc2nc(N3CCCCC3)sc2c1 -0.827%
Cc1cc(C)c(NC(=O)Cn2c(SCC(=O)NCc3ccccc3)nc3ccccc32)c(C)c1 -0.55%
CCCC(=O)Nc1c(O)c2ccccc2[nH]c1=O -0.355%
COc1ccc(CCNC(=O)Cn2c(=O)cc(C(F)(F)F)c3c(C)nn(C)c32)c(OC)c1 0.371%
O=C1Cc2cc(S(=O)(=O)Nc3ccc(OC(F)(F)F)cc3)cc3c2N1CCC3 6.23%
Cc1cc2c(cc1S(=O)(=O)CCC(=O)Nc1ccc(OC(F)(F)F)cc1)OCC(=O)N2 6.21%
CC(=O)c1ccc(NC(=O)COc2ccccc2-c2nc(-c3ccccc3)no2)cc1 -2.41%
O=C(CC1Oc2ccccc2NC1=O)NCc1ccc(F)cc1 (stereo unspecified) 2.65%
O=C(NCCc1ccccc1)C(=O)NCC(c1ccco1)S(=O)(=O)c1ccccc1 (stereo unspecified) -1.39%
CC(C)OCCCn1c(SCC(=O)c2ccccc2)nc2c(sc3ccccc32)c1=O -0.853%
COc1ccc(-c2nc3c4ccccc4n(CC(=O)Nc4ccc(C(C)=O)cc4)c(=O)n3n2)cc1 -0.837%
COc1cccc(CNC(=O)CCC(=O)N2CC3CCCN3c3ccccc32)c1 (stereo unspecified) 1.48%
CC(=O)N1CCCc2cc(S(=O)(=O)Nc3ccc(Cl)cc3F)ccc21 0.612%
CCc1ccc(NC(=O)CN2C(=O)CCSc3ccc(S(=O)(=O)N4CCCC4)cc32)cc1 1.01%
Cc1ccc(-c2nn(CCC(=O)Nc3ccc(OC(F)(F)F)cc3)c(=O)c3ccccc23)cc1 -1.64%
COc1cc(NC(=O)Cn2nc(-c3ccc(C)c(C)c3)ccc2=O)cc(OC)c1 -1.19%
COc1cc(OC)c(OC)cc1/C=C/c1nc2ccccc2c(=O)n1-c1ccc(Br)c(C)c1 -1.32%
O=c1cc(-c2ccccc2)n2c(SCc3ccccc3)nnc2[nH]1 49.6%
CCC1=Nc2cc(C(=O)NCCCOC(C)C)ccc2Sc2ccc(C)cc21 -2.32%
O=C(Nc1cccc2cccnc12)c1cccc2c(Br)cccc12 -3.7%
O=c1cc(CSc2ncn[nH]2)[nH]c2ccc(F)cc12 0.491%
COc1ccc(C)cc1-n1c(-c2ccc(C)cc2)cc2c1CC(C)(C)CC2=O 1.22%
CCC1CCCCN1Cc1c(O)ccc2c(=O)c(Oc3ccccc3Cl)c(C(F)(F)F)oc12 (stereo unspecified) 6.03%
Cc1ccc(C)c(CN2C(=O)c3ccccc3S(=O)c3ccc(C(=O)N4CCOCC4)cc32)c1 (stereo unspecified) 0.246%
CC(=O)Nc1ccc2nc(SCCOc3cc(C)cc(C)c3)sc2c1 -0.0445%
Cc1cccc(Cn2c(=O)n(CCC(=O)NCCc3ccc(Cl)cc3)c(=O)c3sccc32)c1 0.608%
NC(=O)C1CCN(C(=O)c2cccc(NC(=O)c3nsc4ccccc34)c2)CC1 -1.38%
Cc1cc(C)c2oc(C(=O)Nc3ccc(S(=O)(=O)N4CCCCCC4)cc3)cc(=O)c2c1 2.05%
